This is a sample that favours compounds with a hit; in the whole collection about 3.2% have one here.
NOTCH ag = agonists of NOTCH signaling | NOTCH signaling luciferase reporter cells, luminescence | activation, % at 2.5 µM | actives 0.4% (n = 15,000) | AID 434982, 2010; in the data active means activation above about 2.2%
rat GALR2 ag = agonists of rat galanin receptor 2 (GALR2). Galanin receptor type 2 (Rattus norvegicus), O08726. cell-based GALR2 agonist screen. activation, % at 10 µM. actives 0.5% (n = 16,000); in the data active means activation above about 15%
PME-1 Maybr inh = inhibitors of human PME-1 in Maybridge library; Protein phosphatase methylesterase 1 (Homo sapiens), Q9Y570; recombinant PME-1, FP-Rh probe fluorescence polarization; inhibition, % at 9 µM; actives 0.5% (n = 16,000); in the data active means inhibition above about 30%
TLR4-MyD88 inh = inhibitors of human TLR4-MyD88 binding; Toll-like receptor 4 (Homo sapiens), O00206; Cell-based TLR4-MyD88 binding inhibition assay; inhibition, % at 10 µM; actives 0.06% (n = 16,000); in the data active means inhibition above about 45%
Target sequence (O00206 whole entry, looked up): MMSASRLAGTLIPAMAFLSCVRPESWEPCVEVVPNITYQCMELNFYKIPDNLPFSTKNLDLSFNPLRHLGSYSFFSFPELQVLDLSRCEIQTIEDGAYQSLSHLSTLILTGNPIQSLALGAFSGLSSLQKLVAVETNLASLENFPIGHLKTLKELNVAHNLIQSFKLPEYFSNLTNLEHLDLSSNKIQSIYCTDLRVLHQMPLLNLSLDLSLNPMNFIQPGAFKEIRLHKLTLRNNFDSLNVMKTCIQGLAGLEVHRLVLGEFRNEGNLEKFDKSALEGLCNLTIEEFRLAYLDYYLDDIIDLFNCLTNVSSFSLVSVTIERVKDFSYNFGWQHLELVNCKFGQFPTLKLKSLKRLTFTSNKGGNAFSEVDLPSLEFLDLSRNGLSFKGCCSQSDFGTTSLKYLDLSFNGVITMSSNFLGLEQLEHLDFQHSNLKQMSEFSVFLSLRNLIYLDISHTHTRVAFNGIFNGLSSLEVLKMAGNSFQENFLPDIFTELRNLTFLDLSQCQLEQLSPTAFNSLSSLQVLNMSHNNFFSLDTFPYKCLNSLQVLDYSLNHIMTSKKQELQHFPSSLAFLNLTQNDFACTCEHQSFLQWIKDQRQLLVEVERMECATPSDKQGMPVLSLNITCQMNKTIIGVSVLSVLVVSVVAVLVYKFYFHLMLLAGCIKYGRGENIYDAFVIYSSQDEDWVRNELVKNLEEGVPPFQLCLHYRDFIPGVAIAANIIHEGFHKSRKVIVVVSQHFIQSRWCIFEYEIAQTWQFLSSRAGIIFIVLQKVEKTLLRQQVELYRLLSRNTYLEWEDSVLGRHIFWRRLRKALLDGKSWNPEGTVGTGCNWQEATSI
S1P1 ag = activates the human S1P1 receptor. activation, % at 4.5 µM. actives 1.5% (n = 16,000). Sphingosine 1-phosphate receptor 1 (Homo sapiens), P21453. S1P1 agonist cell-based reporter assay; in the data active means activation above about 80%
KOR antag MB = antagonists of human kappa opioid receptor OPRK1, Maybridge library; Kappa-type opioid receptor (Homo sapiens), P41145; OPRK1 cells, antagonist mode, fluorescence readout; inhibition, % at 9 µM; actives 0.4% (n = 16,000); AID 652031, 2013; in the data active means inhibition above about 50%
Hits are given with their value; i = inactive.

SMILES | NOTCH ag | rat GALR2 ag | PME-1 Maybr inh | TLR4-MyD88 inh | S1P1 ag | KOR antag MB
Cc1ccc(C)c(CSc2nc(C3CCCCC3)c(C#N)c(=O)[nH]2)c1 | i | i | i | i | 97.0 | i
O=C(/C=C(\C(=O)c1ccccc1)c1ccccc1)c1ccc(F)cc1 | i | i | i | i | i | i
O=[N+]([O-])c1cc(Cl)ccc1Sc1ccccc1NS(=O)(=O)c1ccc(F)cc1 | i | i | 63.1 | i | i | i
O=C(CSc1c(F)c(F)c(F)c(F)c1F)Nc1ccc(C2SCCS2)cc1 | i | i | 147.4 | i | i | i
CC(Oc1ccc2oc3ccccc3c(=O)c2c1)C(=O)O (centres undefined) | i | i | i | i | i | i
CN(CCC#N)c1ccc(/C=N/NC(=O)C2CCN(C(=S)NC3CC4C=CC3C4)CC2)cc1 (centres undefined) | i | i | i | i | i | i
CC(C)Nc1c(-c2ccccc2)oc2ccc(C(=O)O)cc2c1=O | i | 28.3 | i | i | i | i

Screening results from PubChem.
